BH1578 lux ind: induces V. cholerae light production without autoinducers | V. cholerae BH1578 lux reporter, luminescence, 6 h | AID 588436 | activation, % at 18.7 µM | 350,000 compounds, 0.16% hits; in the data active means activation mostly above about 9.7%, no sharp cut-off; inconclusive means no clear call, values can overlap the other calls; inactive means mostly below about 3.7%
BoNT F protease: inhibitors of Botulinum neurotoxin F light chain protease; Multiplex microsphere protease cleavage assay, flow cytometry; inhibition, % at 10 µM; 360,000 compounds, 0.22% hits; AID 588497; in the data active means inhibition above about 35%, passing the limit was not always enough; inconclusive means no clear call, values can overlap the other calls; further: plate controls were buffer without enzyme for full effect and enzyme alone for no effect
MazF activator: increases E. coli MazEF RNase cleavage of RNA; P0AE70; activation, % at 20 µM; 350,000 compounds, 0.32% hits; FAM/BHQ RNA-DNA oligo cleavage fluorescence, 5 h; in the data active means activation above about 50%
BoNT-A LC inh2: inhibitors of Botulinum neurotoxin A light chain protease. multiplex microsphere protease substrate cleavage, flow cytometry. inhibition, % at 10 µM. 360,000 compounds, 0.17% hits; further: plate controls were buffer without enzyme for full effect and enzyme alone for no effect
Autofluor counter: counter-screen for toxin protease inhibitors: compound fluorescence; compound autofluorescence counterscreen, microsphere flow cytometry; hits give high values; fluorescence intensity (concentration not given with the values); 360,000 compounds, 3.1% hits; AID 624483; in the data active means fluorescence intensity above about 16000; inconclusive means no clear call, values can overlap the other calls
Anthrax LF inh2: anthrax lethal factor protease inhibition; multiplex microsphere protease cleavage assay, LF; inhibition, % at 10 µM; 360,000 compounds, 0.12% hits; further: plate controls were buffer without enzyme for full effect and enzyme alone for no effect
Target sequence (P15917 whole entry, looked up): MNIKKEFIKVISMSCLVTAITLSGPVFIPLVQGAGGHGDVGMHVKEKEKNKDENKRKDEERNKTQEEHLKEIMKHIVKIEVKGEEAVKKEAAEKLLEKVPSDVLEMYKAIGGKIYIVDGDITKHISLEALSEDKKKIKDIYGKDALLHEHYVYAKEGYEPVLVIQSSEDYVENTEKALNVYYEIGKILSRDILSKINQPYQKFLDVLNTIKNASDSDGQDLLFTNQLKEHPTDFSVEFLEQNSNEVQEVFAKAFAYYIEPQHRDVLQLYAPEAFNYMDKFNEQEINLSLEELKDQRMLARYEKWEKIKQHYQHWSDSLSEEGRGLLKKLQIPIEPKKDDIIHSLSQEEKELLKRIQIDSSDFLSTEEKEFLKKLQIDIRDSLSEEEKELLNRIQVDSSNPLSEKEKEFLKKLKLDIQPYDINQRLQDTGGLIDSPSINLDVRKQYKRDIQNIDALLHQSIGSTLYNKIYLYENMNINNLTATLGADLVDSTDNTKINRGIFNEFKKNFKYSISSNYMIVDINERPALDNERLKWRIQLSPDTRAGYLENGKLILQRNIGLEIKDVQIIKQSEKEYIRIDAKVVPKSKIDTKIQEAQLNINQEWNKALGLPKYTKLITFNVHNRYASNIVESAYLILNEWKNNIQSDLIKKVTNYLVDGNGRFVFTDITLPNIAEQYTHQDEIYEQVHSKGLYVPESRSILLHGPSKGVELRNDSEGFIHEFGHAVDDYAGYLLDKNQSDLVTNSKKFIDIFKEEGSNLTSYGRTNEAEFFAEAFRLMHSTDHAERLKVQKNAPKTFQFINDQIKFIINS
Numbers without * were called inactive; i = inactive; ? = inconclusive; nt = no result shown. In the library only some 3.9% were active in any assay of this set; here they are far more common. Unless noted, no stated cut-off is given here; in the data, active means inhibition above about 30%; inconclusive means no clear call, values can overlap the other calls; inactive means below that.

SMILES	BH1578 lux ind	BoNT F protease	MazF activator	BoNT-A LC inh2	Autofluor counter	Anthrax LF inh2
CCCOc1ccc(Cn2c(=O)oc3ccc(C)cc32)cc1	i	-8	0	-2	4916	0
CCn1ncc(Cl)c1C(=O)Nc1cc(Cl)ccc1Cl	1	-2	-5	0	22800*	2
Cc1oc(-c2ccc(Cl)cc2)nc1CN1CCCC(C(=O)NCc2ccccn2)C1 (stereo not given)	i	1	1	0	22724*	-2
N#CC1=C(N)Oc2c(c(=O)oc3ccccc23)C1c1ccncc1 (stereo not given)	i	-3	1	0	5900	-4
COc1ccc2c(c1)C(=O)O[C@@H](c1ccccc1)C[C@@H](O)C(=O)CC2	nt	2	nt	0	5956	-9
C=CCn1c(O)c(N=NC(=S)Nc2cccc(C)c2)c2ccccc21	0	-3	2	30*	2362	9
CCOc1cc2[nH]c(=S)n(C3CC3)c(=O)c2cc1OCC	1	-1	3	0	3956	1
Cc1ccc(C)n1-c1nccc(-c2ccco2)n1	-3	1	11	0	4413	-4
CC(/C=C/c1ccco1)=N\NC(=O)COc1ccc(C)c(C)c1	i	-10	7	-1	5468	-4
Cc1nc(Nc2nc(CSc3ccc(Cl)cc3)cc(=O)[nH]2)nc2ccccc12	0	-14	-16	-1	2644	-1
CCOC(=O)CNC(=O)Cn1cnc2c(nnn2-c2cccc(OC)c2)c1=O	i	-1	13	-1	3755	-12
Cc1cccc(-n2c(=O)c(C#N)cc3c(=O)n4ccccc4nc32)c1	1	1	6	?	20190*	0
O=C(COc1ccc(F)cc1)Nc1ccc(-n2cnnn2)cc1	i	1	-1	?	20385*	1
COc1cccc(-c2nnc(SCC(=O)N(C(C)C)C(C)C)o2)c1	i	-5	-4	?	24162*	-3
COc1ccc(N(CC(=O)NCc2cccc(OC)c2)S(=O)(=O)c2c(C)noc2C)cc1	0	0	1	0	20088*	-2
COc1ccc(OC)c(CN2C(=O)CCC2(C)c2nnnn2-c2c(C)cccc2C)c1 (stereo not given)	nt	-10	nt	-1	6664	6
Cc1cc(C)c2nc(SCc3ccc([N+](=O)[O-])cc3)nc(C)c2c1	-4	-2	0	?	20592*	1
Nc1nc(Br)c2c(F)cccc2c1-c1ccccc1	i	-5	32	-4	21859*	1
CCN1C(=O)/C(=C2/SC(C)=C(C)N2CC)SC1=S	-3	11	76*	2	4231	-4
Cc1cc(-n2c(SCC(=O)NCc3cccs3)nc3n[nH]c(C)c3c2=N)ccc1Cl	2	-1	32	0	23384*	-1
Cc1cccc(C(=O)NCCN2CCCC2)c1	-2	0	-2	-1	20070*	-2
Cc1cc(=O)[nH]c(SCc2nnc(-c3ccccc3)o2)n1	0	-4	-12	0	3015	-1
Oc1ccc2oc3c(c2c1/C=N/n1cnnc1)CCCC3	i	-11	0	?	21898*	-1
O=c1c2cc([N+](=O)[O-])ccc2sn1-c1ccccc1	0	-2	-19	11	3770	3
CC(C)CCNC(=O)c1ccc(CSCc2cccc(F)c2)o1	-2	4	-20	5	17562*	-4
SMILES	BH1578 lux ind	BoNT F protease	MazF activator	BoNT-A LC inh2	Autofluor counter	Anthrax LF inh2
O=C(Cn1cnc(Cl)c1Cl)c1ccc(F)cc1	0	-1	1	0	2682	-1
CC(Sc1nnc(C2CC2)n1C1CC1)C(=O)NC1(C#N)CCCCC1 (stereo not given)	i	-3	-12	0	2648	-4
COc1ccccc1-c1ccc(=O)n(CC(=O)NC(C)(C)C)n1	0	-6	7	?	16772*	-1
CSc1ccccc1NC(=O)Nc1ccc(Cl)cc1	1	8	-20	9	20588*	-10
O=C(Nc1ccc(Br)cc1)Nc1cnccn1	0	-1	4	0	5627	1
O=C(NC(NCc1cccnc1)C(Cl)(Cl)Cl)c1cccc2ccccc12 (stereo not given)	0	-3	2	0	2331	-2
COc1ccc(C(=O)C2CCCN(S(=O)(=O)C(C)C)C2)c(C)c1 (stereo not given)	0	1	5	0	4504	-2
COC(=O)C1(C(=O)OC)C/C=C\CCN(S(=O)(=O)c2ccccc2[N+](=O)[O-])CC1	nt	0	nt	0	5648	2
CCn1c(-c2cc(-c3cccc(OC)c3)nc3ccccc23)n[nH]c1=S	i	2	-4	2	19974*	-4
Cc1ccc(NCCC(=O)c2ccc(Cl)cc2)cc1C	0	-6	-9	-1	24235*	-1
COC(=O)c1oc2ccc(Br)cc2c1-n1cccc1	-1	-1	-4	0	2560	-13
COc1cccc(/C=N/n2c(=S)n(C)c3cc(C)c(C)cc32)c1OC	-3	-4	-4	?	22389*	-3
CCn1nc(CCC(=O)O)c2ccccc2c1=O	i	3	4	3	22340*	-1
Cc1cc(C(F)(F)F)n2nc(C)c(-c3ccc(Cl)cc3)c2n1	0	0	-6	0	2056	2
N#Cc1c(NC(=O)CSc2nc(N)cc(=O)[nH]2)sc2c1CCCCCC2	0	3	5	0	10934	-2
O=C(O)C1C2C=CC(C2)C1C(=O)NC1CCN(Cc2ccccc2)CC1 (stereo not given)	i	1	-2	?	20434*	1
CCOc1ccc(CCNC(=O)CS(=O)Cc2nc(-c3ccccc3C)oc2C)cc1OCC (stereo not given)	i	-98	4	-49	20576*	-18
CS(=O)(=O)NCCCNc1ccc(C(F)(F)F)cc1[N+](=O)[O-]	i	0	1	-1	4421	-4
CN=C1SC(CC(=O)Nc2cccc(C(F)(F)F)c2)C(=O)N1C (stereo not given)	-3	-5	3	-1	16700*	-1
COc1cccc(CN2CCN(c3ncccn3)CC2)c1	0	-3	4	0	22009*	-2
O=[n+]1c2c(n([O-])c3ccccc31)CCCC2	0	2	-1	0	16483*	0

Compound activity: PubChem, several laboratories
